Among the data in ChEMBL document CHEMBL4513216, “Probing the Open Global Health Chemical Diversity Library for Multistage-Active Starting Points for Next-Generation Antimalarials” (ACS Infect Dis, 2020) are INHIBITION values, retold here.

Among all 68,000 compounds or so, about 2,700 (4%) showed an effect of 50% or more. What follows is part of a selection rich in strong results, with near analogues and random picks from the rest.

The test system of the assay is Plasmodium berghei. In words: Screen against P. berghei liver stage (PbLuc), transformed with Luciferase, at 2uM. It is filed as functional, HepG2. To be noted: tested at 2 uM.
Consider `O=S(=O)(NC1=NCN(CCc2cccs2)CN1)c1ccc(Br)cc1`, for which the INHIBITION is 50.67%.

Turning to `COCC1CN(Cc2ccoc2)Cc2nn(C)cc21` (configuration not stated), the INHIBITION is 17.69%.

As to `COc1ccc(C(=O)NS(=O)(=O)c2cccc(C#N)c2)cc1`, the INHIBITION is on record as 66.2%.

With `CCOCc1ccccc1NC(=O)NCC(c1cnn(C)c1)N(C)C` (configuration not stated), the INHIBITION is recorded as 18.54%.

As to `CC(C)(C)n1cc(C(=O)N2CCN(Cc3cccnc3)CC2)cn1`, the INHIBITION is on record as -3.57%.

In the case of `Cc1cc(NS(=O)(=O)CC2CCCCO2)ccc1F` (configuration not stated), the INHIBITION is given as -40.47%.

For the molecule `CN(Cc1cccc2ncccc12)C(=O)CCC(F)(F)F`, the INHIBITION is -22.2%.

With `Cc1ccc(C(=O)NCC(O)CN2CCCC2=O)c(C)c1` (configuration not stated), the INHIBITION is on record as -40.9%.

As for `O=C(Nc1cc(C(F)(F)F)c[nH]c1=O)C1CCCNC1` (configuration not stated), the INHIBITION came to -50.41%.

As for `CC(=O)N1CCn2c(nnc2C2CCCCN2Cc2ccccc2Cl)C1` (configuration not stated), the INHIBITION is reported as -46.48%.

`O=C(CCc1nc(Cl)n[nH]1)N1CCC2(CCCNC2=O)C1` (configuration not stated): the INHIBITION is on record as -35.22%.

As for `Cc1cccc(C(=O)Nc2cccc3c2CCCC3)n1`, the INHIBITION was -25.13%.

In the case of `COc1cccc2c(=O)n(Cc3cccnc3)cnc12`, the INHIBITION amounted to -66.95%.

On to `COc1cc(C(=O)N(Cc2cnn(C)c2)C(C)C)ccc1OCC(N)=O`, for which the INHIBITION stood at -61.5%.

For the molecule `Cc1noc(C)c1S(=O)(=O)N1CCC(Oc2ccccn2)CC1`, the INHIBITION is listed as -11.22%.

As to `CCn1c(-c2ccccc2)nn(CC(=O)NCCc2ccc(C)s2)c1=O`, the INHIBITION is on record as 47.25%.

In the case of `CN(C)c1ncccc1NC(=O)COCC1CC1`, the INHIBITION amounted to 64.35%.

As to `N#Cc1nc(COc2ccc3c(c2)OCO3)oc1N1CCCC1`, the INHIBITION is -9.89%.

On to `CC1CN(Cc2cccnc2)CCN1c1ccc2nncn2n1` (configuration not stated), for which the INHIBITION is -68.26%.

With `COCCNc1nc2c(c(NCC3CCOC3)n1)CCNCC2` (configuration not stated), the INHIBITION worked out at 58.53%.

As for `Cn1ncc2c1NC(=O)CC2c1ccccc1Cl` (configuration not stated), the INHIBITION is listed as 33.16%.

Take `Nc1ccc(C(=O)N2C[C@H]3CC[C@@H](C2)N(Cc2ccccc2)C3)cn1`: the INHIBITION is listed as 57.85%.

Consider `O=C(c1ncccn1)N1C[C@@H]2CN(Cc3cccnc3)CCO[C@@H]2C1`, for which the INHIBITION is recorded as 22.62%.

Consider `CN(Cc1nc2ccccc2s1)C1CCCN(c2cccnn2)C1` (configuration not stated), for which the INHIBITION amounted to 29.39%.

Turning to `O=c1[nH][nH]cc1-c1ccnc(NCCc2cccnc2)n1`, the INHIBITION was 7.4%.

`CC(C)(C)CN1CCCC(O)(CN2CCc3[nH]ncc3C2)C1=O` (configuration not stated): the INHIBITION is listed as -92.69%.

Regarding `Cn1ccc(NC(=O)CN2C[C@@H]3CC[C@H]2CN(Cc2ccccn2)C3)n1`, the INHIBITION worked out at 52.98%.

With `Cn1cnc(S(=O)(=O)N2CC3(CCN(c4ccccc4)C3)C2)c1`, the INHIBITION is recorded as 15.42%.

On to `CCOC(=O)c1ccc(NC(=O)c2c(O)nc3c(c2O)CCCC3)cc1`, for which the INHIBITION was -23.02%.

Consider `O=C(Nc1ccc(N2CCCCC2)nc1)N1CCc2sccc2C1`, for which the INHIBITION turned out to be -4.09%.

With `Cc1ccc(OCC(=O)N2CCOCC(O)(CN3CCCC3)C2)cc1C` (configuration not stated), the INHIBITION is listed as 5.47%.

For the molecule `OCCN1CC2(CCN(c3ccccc3)C2)C1`, the INHIBITION is listed as -55.62%.

On to `COCCCC(=O)NS(=O)(=O)c1ccc2c(c1)OCCCO2`, for which the INHIBITION is recorded as 54.85%.

For the molecule `Cc1occc1C(=O)N1CCOCC2(CCN(C3CCOCC3)C2)C1` (configuration not stated), the INHIBITION is 30.46%.

With `Cc1c(Cl)c(C(=O)N2C[C@@H](C(=O)O)[C@H](c3cccnc3)C2)nn1C`, the INHIBITION is 69.71%.

Consider `CN1C(=O)C2(CCNCC2)c2cc(F)ccc21`, for which the INHIBITION is 37.75%.

For `Cc1nc(CN(C)C2CCN(CCCc3ccccc3)C2)no1` (configuration not stated), the INHIBITION is 16.25%.

On to `Cc1nc(CCNC(=O)NCC(c2ccco2)N(C)C)cs1` (configuration not stated), for which the INHIBITION turned out to be 34.73%.

For `CC(C)OCCCNC(=O)CS(=O)(=O)Cc1ccc(C(C)(C)C)cc1`, the INHIBITION is reported as 33.22%.

Turning to `Cc1ncsc1C(=O)NC1CCN(Cc2ccc(C(N)=O)cc2)CC1`, the INHIBITION is listed as -2.82%.

For the molecule `Cc1[nH]nc(CCC(=O)N2CCOC(CCc3ccccc3)C2)c1C` (configuration not stated), the INHIBITION is listed as -18.99%.

Take `O=C(Nc1cnc2n1CCCC2)c1cccc(NC(=O)C2CCCC2)c1`: the INHIBITION is 22%.

For `Cc1ccc(-c2ccc(C3CNCCO3)nc2)cc1` (configuration not stated), the INHIBITION is on record as 81.51%.

Take `Cc1cnn(CCC(=O)N2CCCN(c3ccccc3C#N)CC2)c1`: the INHIBITION came out at -43.47%.

As to `CCc1nccn1C1CCCN(C(=O)c2ccnc(C)n2)C1` (configuration not stated), the INHIBITION was 20.53%.

With `Cc1cnc(Nc2cccc(C3CCCN3C(=O)CO)n2)s1` (configuration not stated), the INHIBITION is given as 35.31%.

As for `CN1CCOC(CNCc2cnc(C(C)(C)C)s2)C1` (configuration not stated), the INHIBITION was 11.01%.

With `Cc1cc(C)nc(N2CCC(C(=O)Nc3n[nH]c(C(C)C)n3)CC2)n1`, the INHIBITION was 19.84%.

With `CCOCc1nnc(NCc2ccsc2)o1`, the INHIBITION was -19.14%.

For the molecule `CN(Cc1nc(COc2ccccc2)no1)CC1Cc2ccccc2O1` (configuration not stated), the INHIBITION is reported as 8.03%.

Turning to `O=C(NCc1cccnc1)c1cn(CCc2ccccc2)nn1`, the INHIBITION is 17.19%.

On to `c1cnn(CC2CN(CCc3ccncc3)CCO2)c1` (configuration not stated), for which the INHIBITION is on record as 17.11%.
